Among all 130,000 compounds or so, about 1,200 (0.92%) were called active. Not shown: some 3% with an inconclusive outcome. What follows is part of a selection rich in actives, with near analogues and random picks from the rest. A number with no mark means an inactive call. Calls follow the shape of the dose curve; as a rule, active = well fitted cell-killing curve with a large enough effect; inconclusive = small, poorly fitted or top-dose-only effect; inactive = no such curve, though single readings can be large or run the other way.
Potency is read from the fitted curve at half-maximal effect.

This assay in a line: qHTS Screen for Compounds that Selectively Target Cancer Cells with p53 Mutations: Cytotoxicity of p53ts Cells at the Permissive Temperature. Also: nearly all actives have a fitted effect of over 55% in size.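 As to activity change, negative = cytotoxicity: 0% = DMSO and -100% = full killing by reference compound.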 The conditions noted are these: H1299-p53A138V at 32C, ATP luminescence viability, 24 h; series mostly up to 46.1 µM; activity change, negative = cytotoxicity: at the top concentration. Summed up: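 H1299-p53 A138V cells (temperature-sensitive p53) exposed 24 h to up to 46 uM compound at 32C, where p53 is wild-type in conformation. Viability read as ATP luminescence and normalised to DMSO and 100 uM tamoxifen. AC50 fitted with the Hill equation.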
Background: Quantitative high-throughput screening tests each substance at several concentrations.
`O=C(NCc1ccc2c(c1)CCN2C(=O)c1ccccc1)Nc1cc(F)ccc1F`: the “activity change, negative = cytotoxicity” value is 3.25%.
On the same count and under the same terms, the same measure for `Cc1ccc(Cl)cc1NC(=O)CCS(=O)(=O)c1ccc(Br)s1`: 6.48%; for `Cc1cc(Cl)ccc1NC(=O)Cc1ccc(NC(=O)N2CCCCc3ccccc32)cc1`: 4.61%; for `Cc1nn2c3ccccc3nc2n(C)c1=O`: 5.55%.
Consider `CCOc1ccc2oc(=O)cc(CN3CCN(C(=O)c4ccc(F)cc4)CC3)c2c1`, for which the “activity change, negative = cytotoxicity” value is 8.43%.
For the compound `CC(C)(C)c1csc(NC2=NS(=O)(=O)c3ccccc32)n1`, the Potency is 12.6 µM (active).
On to `Cc1nn2c(=O)cc(COC(=O)c3ccccc3NC(=O)COc3ccccc3C)nc2s1`, for which the “activity change, negative = cytotoxicity” value was -2.82%.
Still for that read-out and setting: the value for `Cc1cc(/C=N/n2cnnc2)c(C)n1-c1cccc(C(=O)O)c1` was -3.07%; that for `CCCCc1nn2c(=O)cc(COC(=O)c3ccccc3NC(=O)C(C)(C)C)nc2s1` was -3.39%.
Regarding `O=C(Nc1ncccn1)c1cccs1`, the “activity change, negative = cytotoxicity” value is -9.12%.
Same read-out and setting: the value for `Cn1c(COc2ccccc2C(C)(C)C)nc2ccccc21` was -23.2%.
With `Cc1ccc(CSc2nc3cccnc3n2Cc2ccc(C(=O)NC3CC3)cc2)cc1`, the Potency is 2.24 µM (active).
Turning to `Cc1nn2c3cc(N4CCOCC4)ccc3nc2c2ccccc12`, the Potency is 2 µM (active).
In the case of `O=C(Nc1cc(C(F)(F)F)ccc1Cl)c1nc2ccccc2nc1N1CCCCC1`, the “activity change, negative = cytotoxicity” value is -6.02%.
Same read-out and setting: the value for `CCn1c(=O)c2cc(C(=O)NCCc3ccc(Cl)cc3)sc2c2ccccc21` was 4.45%.
Regarding `CC(C)(C)c1ccc(C(=O)NCC(c2ccc(Cl)cc2)N2CCOCC2)cc1` (stereo unspecified), the “activity change, negative = cytotoxicity” value was 16.9%.
The same measure, in the same setting: the value for `c1ccc2[nH]c(NCCN3CCOCC3)nc2c1` was -0.862%.
The same measure, in the same setting: the value for `CC1CCCN(c2nc3c(S(=O)(=O)c4ccc(C(C)C)cc4)nnn3c3ccsc23)C1` (stereo unspecified) was 6.56%.
As for `CC(C)c1ccc(NC(=O)CN(C)S(=O)(=O)c2ccc3c(c2)c(=O)n(C)c(=O)n3C)cc1`, the “activity change, negative = cytotoxicity” value is -1.91%.
On to `COc1ccc(CNC(=O)CC2Oc3ccc(C)cc3NC2=O)cc1` (stereo unspecified), for which the “activity change, negative = cytotoxicity” value was 9.45%.
Same read-out and setting: the value for `COc1ccc(N(C)C(=O)C2CCN(S(=O)(=O)c3cc(Br)cc4c3N(C(C)=O)CC4)CC2)cc1` was 1.57%.
On to `CCc1ccccc1NC(=O)c1cccs1`, for which the “activity change, negative = cytotoxicity” value is 10.4%.
In the case of `O=C(NC1CCCCC1)c1ccc(Cn2c(SCc3ccccc3)nc3cccnc32)cc1`, the “activity change, negative = cytotoxicity” value is -24.1%.
Consider `c1ccc(-c2noc(-c3cccs3)n2)nc1`, for which the Potency was 12.6 µM (active).
For the compound `Cc1ccsc1C(=O)OCC(=O)c1cc(C)n(CC2CCCO2)c1C` (stereo unspecified), the Potency is 5.01 µM (active).
Regarding `CCOC(=O)c1cc2c(=O)n3ccccc3nc2n(CC2CCCO2)c1=NC(=O)c1ccccc1Br` (stereo unspecified), the “activity change, negative = cytotoxicity” value is 3.37%.
On the same count and under the same terms, the same measure for `O=C(Cn1c(=O)sc2ccccc21)Nc1nc2c(s1)CCCC2`: -2.62%; for `Cc1ccc(C(=O)N2CCCCCC2)cc1Br`: 4.16%; for `COc1ccc(C)cc1N(C)C(=O)c1c(C)oc2ncnc(N3CCOCC3)c12`: 4.57%.
Regarding `Cn1c(=O)c(C(=O)Nc2ncccn2)c(O)c2ccccc21`, the Potency was 12.6 µM (active).
Regarding `O=C(NCCc1ccc(Cl)cc1)c1ccc2nc(CCc3ccccc3)oc2c1`, the “activity change, negative = cytotoxicity” value is 0.682%.
The same measure, in the same setting: the same measure for `COc1cc(NC(=O)c2noc3c2CSc2ccccc2-3)cc(OC)c1OC`: -2.69%.
Regarding `COc1ccc(Cn2ccnc2SCC(=O)NCc2ccco2)cc1`, the “activity change, negative = cytotoxicity” value is -3.47%.
Same read-out and setting: the same measure for `C/C(=C\C(=O)c1cccnc1)Nc1ccc(C)c(C)c1`: -22.1%.
Consider `COc1cc(NC(=O)C2CCN(c3cnccn3)CC2)cc(OC)c1`, for which the “activity change, negative = cytotoxicity” value was 4.51%.
The same measure, in the same setting: the value for `CCOC(=O)c1nnn(CC(=O)NC(=O)Nc2ccccc2F)c1C(=O)OCC` was -0.4%; that for `O=C(Nc1cc(C(F)(F)F)ccc1Cl)c1ccc2c(c1)CCN2S(=O)(=O)c1ccccc1` was 4.42%; that for `Cc1cc(=O)c2cc(C(=O)Nc3cccc(C)c3C)ccc2[nH]1` was 1.75%.
On the same count and under the same terms, the value for `CC(=O)Nc1cccc(NC(=O)CSc2cn(CC(=O)N3CCCC3)c3ccccc23)c1` was -2.57%.
`Cc1c(C(=O)NCc2ccccc2Br)oc2ccc3c(c12)C(=O)CC(C)(C)O3`: the Potency was 12.6 µM (active).
As for `NS(=O)(=O)c1ccc(CCNC(=O)CCCCCn2c(=O)[nH]c3ccccc3c2=O)cc1`, the “activity change, negative = cytotoxicity” value was 5.53%.
For `COc1ccc2cc(-c3nc(Cl)c4c5c(sc4n3)CC(C)CC5)c(=O)oc2c1` (stereo unspecified), the “activity change, negative = cytotoxicity” value is 5.32%.
Consider `COc1ccc(-c2nc(-c3ccccc3)no2)c(OC)c1`, for which the Potency is 5.01 µM (active).
`Cc1ccc(NC(=O)c2cccc(N(C)C)c2)cc1NC(=O)c1ccc(O)cc1`: the Potency was 12.6 µM (active).
In the case of `CCCCS(=O)(=O)c1oc(-c2cccs2)nc1S(=O)(=O)c1ccccc1`, the Potency is 17.8 µM (active).
As for `COc1ccc(C2=NC3(CCCCC3)N(CC(=O)Nc3ccc(C(C)C)cc3)C2=O)cc1`, the “activity change, negative = cytotoxicity” value is 8.4%.
Regarding `COc1ccccc1CNC(=O)Cn1nc(C)c2nn(-c3ccc(Cl)cc3)c(C)c2c1=O`, the “activity change, negative = cytotoxicity” value was 4.68%.
Same read-out and setting: the value for `CC(=O)c1ccc(NC(=O)c2nc(-c3ccc(C)cc3)n3c2CCCCC3)cc1` was 8.72%; that for `Cc1cccc(NC(=O)N2CCN(C)c3ncccc32)c1C` was -5.84%; that for `COc1cn(CC(=O)Nc2cccc(C)c2C)c(CN2CCCCC2)cc1=O` was -3.44%.
Still for that read-out and setting: the value for `CCOC(=O)c1cc(-c2ccccc2)n(CCC(=O)Nc2ccccc2CC)c1C` was 7.84%.
Consider `COc1ccc(-c2nnc(SCC(=O)Nc3ccc(C(C)C)cc3)nc2-c2ccc(OC)c(OC)c2)cc1OC`, for which the “activity change, negative = cytotoxicity” value was 19.3%.
Turning to `COC(=O)c1sc(NC(=O)c2csc3c2CCCC3)nc1C`, the “activity change, negative = cytotoxicity” value is -10.1%.
Still for that read-out and setting: the same measure for `Cc1nc2ccccc2n1C(=O)N1CCOCC1`: -6.66%; for `Cc1ccc2nc(CC(=O)c3ccc4ccccc4c3)c(=O)[nH]c2c1`: 3.51% [at 9.22 µM].
Take `COc1cccc(NC(=O)CSC2=Nc3ccccc3C3=NC(CC(=O)NC4CCCCC4)C(=O)N23)c1` (stereo unspecified): the “activity change, negative = cytotoxicity” value is -4.48%.
On the same count and under the same terms, the same measure for `NC(=O)CSc1oc(-c2cccs2)nc1S(=O)(=O)c1ccccc1`: 6.56%; for `CCOC(=O)c1cccc(NS(=O)(=O)c2cc(-c3cnc(C)o3)ccc2OC)c1`: 8.04%.
For the compound `CCC(CC)c1nn2cc(-c3ccccc3)nc2s1`, the Potency was 5.01 µM (active).
In the case of `Cc1ccc(Cl)cc1NC(=O)Cc1ccc(-n2c(C)nc3cccnc32)cc1`, the “activity change, negative = cytotoxicity” value is -1.95%.
Same read-out and setting: the value for `O=C(Nc1cccc(NC(=O)c2ccc(Br)cc2)c1)c1ccccc1` was -4.77%.
`COc1ccccc1N1CCN(C2C(=O)c3ccccc3N2C(C)=O)CC1` (stereo unspecified): the “activity change, negative = cytotoxicity” value is 13.8%.
As to `CCN(CCCCOC(=O)c1ccc(OC)c(OC)c1)C(C)Cc1ccc(OC)cc1` (stereo unspecified), the “activity change, negative = cytotoxicity” value was -4.52%.
Still for that read-out and setting: the value for `O=c1oc2cc(O)ccc2cc1-c1ccc(F)cc1` was -2.7%; that for `CC(C)n1c(-c2cccs2)nc2ccccc21` was -3.01%; that for `Cc1c(CNC(C)c2ccccc2)c(C(=O)O)c(C)n1Cc1c(F)cccc1Cl` (stereo unspecified) was 9.47%.
Consider `C=CC(=O)c1ccc2ccccc2c1`, for which the Potency was 12.6 µM (active).
`O=C(NCc1ccc(F)cc1)c1ccc(Cn2c(SCc3ccc(F)cc3)nc3cccnc32)cc1`: the “activity change, negative = cytotoxicity” value is -25.6%.
Same read-out and setting: the same measure for `CCOc1ccc(C(=O)c2cn(Cc3ccccc3OC)c3ccc(F)cc3c2=O)cc1`: 10.8%; for `Cc1c(NC(=O)Cc2ccccc2)cccc1-c1nc2cccnc2s1`: 6.14%.
On the same count and under the same terms, the value for `CCOc1ccccc1NC(=O)CSc1ncc(S(=O)(=O)c2ccc(C(C)(C)C)cc2)c(=O)[nH]1` was 3.76%.
Same read-out and setting: the value for `COc1c(Cl)cc(C(=O)N(Cc2ccccc2F)C2CCS(=O)(=O)C2)cc1Cl` (stereo unspecified) was 0.249%.
As for `O=C(CSc1nnc(CNC(=O)c2ccccc2)n1-c1ccc(F)cc1)Nc1ccccc1F`, the “activity change, negative = cytotoxicity” value is 2.75%.
As for `CCc1ccc2oc(-c3ccc(N)cc3)nc2c1`, the Potency is 7.94 µM (active).
As for `CCC(=O)NC(=Nc1nc2ccccc2s1)NC(=O)CC`, the Potency was 15.8 µM (active).
As for `Cn1c(=NC(=O)c2cnccn2)sc2ccccc21`, the Potency was 15.8 µM (active).
On to `O=C1N(Cc2ccccc2)c2ccc(Cl)cc2C1(O)c1c[nH]c2ccccc12` (stereo unspecified), for which the “activity change, negative = cytotoxicity” value is 4.69%.
Still for that read-out and setting: the value for `O=C(CCc1cn(Cc2ccc(F)cc2)c2ccccc12)NC1CCCCC1` was 1.41%.
Consider `CCOc1ccc(C(=O)Nc2ccc3nc4c(c(Nc5ccccc5OC)c3c2)CCCC4)cc1`, for which the “activity change, negative = cytotoxicity” value was -14.2%.
On the same count and under the same terms, the value for `COc1cc(NC(=O)CCn2nc(C)cc2C)cc(OC)c1OC` was -3.71%; that for `COc1ccc(CCNC(=O)c2cc(-c3ccc4c(c3)OCO4)on2)cc1OC` was -7.31%.

For the origin of these results see PubChem BioAssay AID924 (National Center for Advancing Translational Sciences (NCATS), 2007).
